TRPML1 ag = agonists of human TRPML1 channel; TRPML1-expressing cells, Ca2+ dye fluorescence, FDSS; activation, % (concentration not given with the values); hit rate 0.12% among 410,000; AID 624414; in the data active means activation above about 50%; further: 0% is about no effect
Target sequence (Q9GZU1 whole entry, looked up): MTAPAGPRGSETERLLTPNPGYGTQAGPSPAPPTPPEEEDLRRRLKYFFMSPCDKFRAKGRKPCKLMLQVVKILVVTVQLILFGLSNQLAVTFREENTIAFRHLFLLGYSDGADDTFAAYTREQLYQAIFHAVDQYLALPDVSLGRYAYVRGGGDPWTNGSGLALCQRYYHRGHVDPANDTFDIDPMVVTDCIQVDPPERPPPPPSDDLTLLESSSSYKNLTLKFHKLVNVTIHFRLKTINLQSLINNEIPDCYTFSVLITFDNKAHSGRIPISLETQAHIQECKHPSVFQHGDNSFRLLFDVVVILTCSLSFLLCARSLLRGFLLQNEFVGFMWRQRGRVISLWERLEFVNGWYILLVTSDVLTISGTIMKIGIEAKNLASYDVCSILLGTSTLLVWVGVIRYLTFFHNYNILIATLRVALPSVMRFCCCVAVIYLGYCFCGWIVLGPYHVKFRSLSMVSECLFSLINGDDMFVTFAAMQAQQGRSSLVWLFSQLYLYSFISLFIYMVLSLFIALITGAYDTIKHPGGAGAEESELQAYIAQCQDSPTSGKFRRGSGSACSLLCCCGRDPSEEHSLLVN
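Cells: TRPML1-DL, 1X Tet inducer, ~16 h at 37 degrees C/5% CO2. Dye: ABD Ca8 no-wash + quencher, 45-90 min RT. Read: 10 s baseline, compound add, 110 s agonist phase; 54-4 EC80 (4uM final), 110 s antagonist phase.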
TRPML1 inh = human mucolipin-1 channel inhibition | TRPML1-inducible cells, Ca2+ dye fluorescence, FDSS; stronger effect = lower value; inhibition of EC80 agonist-evoked calcium signal | activity change, negative = inhibition, % (test concentration not listed) | hit rate 0.02% among 390,000 | AID 624415; in the data active means activity change below about -50%;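 further: stimulus is agonist 54-4 at its EC80 concentration; on the % scale 0 is the no-effect control and ±100 the full control effect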
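Calcium fluorescence in TRPML1-DL cells induced overnight with Tet: a 110 s read after compound pin addition, then a 110 s antagonist read after challenge with 54-4 at 4 uM final (EC80).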
TRHR agonist = TRH receptor (human) agonism; TRHR cells, calcium flux fluo-8, FDSS agonist mode; activation, % at 2 µM; hit rate 0.18% among 360,000; in the data active means activation above about 30%; further: 0% is about no effect
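In this calcium-flux screen, cells bearing human TRHR are dye-loaded with fluo-8, baselined for 10 cycles, then exposed to library compounds; positive kinetic calcium responses during the agonist phase mark hits, with TRH as control.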
TRHR PAM = allosteric enhancers of human TRH receptor. enhancement, % at 2 µM. AID 493056. P34981. hit rate 0.66% among 360,000. TRHR cells, fluo-8 calcium fluorescence, EC20 TRH enhancement; in the data active means enhancement above about 30%; further: 0% is about no effect
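TRHR-expressing cells loaded with fluo-8 calcium dye were read kinetically (ex 480/em 530) during compound addition, then stimulated with an EC20 of TRH (10 nM final). Enhancement of the Gq-mediated intracellular calcium response was scored.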
* marks the source's active call; other numbers are inactive results; ! = a repeat was not active. This is a sample that favours compounds with a hit; in the whole collection about 0.81% have one here.

What do the screens show for `CCOC(=O)/C=C/c1cc(F)c(S(=O)(=O)N2CCN(S(=O)(=O)c3ccc4c(c3)OCCO4)CC2)cc1F`?
TRHR agonist: 0; TRHR PAM: -3

What do the screens show for `c1ccc(N=c2nc(-c3ccccc3)n(-c3ccccc3)s2)cc1`?
TRPML1 ag: 0

Results for CCCCOc1ccc(C(=O)NCC(=O)N2CC(C)OC(C)C2)cc1 (stereo not given) ?
TRPML1 ag: 0; TRPML1 inh: 0; TRHR agonist: 0; TRHR PAM: -1

What do the screens show for `CCN(CC)c1ccc2nc3c(=O)n(C)c(=O)n(C)c3nc2c1`?
TRPML1 ag: inconclusive; TRPML1 inh: 29; TRHR agonist: 68*; TRHR PAM: 4

How did O=C(O)c1ccc(-c2ccc(/C=c3/sc4nc5ccccc5n4c3=O)o2)cc1Cl do in these assays?
TRPML1 ag: 10; TRPML1 inh: 15; TRHR agonist: 55*; TRHR PAM: 5

How did CCO[C@@H]1OC(C(=O)N2CCN(C)CC2)=C[C@H](C(C)(C)C)[C@H]1CCCO do in these assays?
TRPML1 ag: 0; TRPML1 inh: 32; TRHR agonist: 0; TRHR PAM: 35*

How did O=C(CCNC(=O)c1ccccc1)N/N=C/c1ccc([N+](=O)[O-])cc1 do in these assays?
TRPML1 ag: 0; TRPML1 inh: -9; TRHR agonist: -1; TRHR PAM: 1

Results for CCN(CC)c1ccc(/C=C(\C#N)C(=O)c2ccc(Br)cc2)cc1 ?
TRPML1 ag: 79*; TRPML1 inh: -5; TRHR agonist: 109*; TRHR PAM: 7

What do the screens show for `CCCCCCCCN1[C@@H](CC(=O)O)c2ccc(/C=C/C(=O)O)cc2S1(=O)=O`?
TRPML1 ag: 0

What do the screens show for `COc1ccc(-n2nnc3c(SCC(=O)OCc4ccccc4)ncnc32)cc1`?
TRPML1 ag: 0; TRPML1 inh: 12; TRHR agonist: 0; TRHR PAM: 31*

What do the screens show for `Cc1cccc2c(C(O)c3c[nH]c4c(C)cccc34)c[nH]c12`?
TRPML1 ag: 0

How did O/N=C(/C[n+]1ccsc1)c1ccc(I)cc1 do in these assays?
TRPML1 ag: -1

What do the screens show for `CC1Cc2cc(/C(O)=C3/C(=O)C(=O)N(CCN4CCOCC4)C3c3ccc(C(C)C)cc3)ccc2O1` (stereo not given)?
TRPML1 ag: 0; TRPML1 inh: -5; TRHR agonist: 1; TRHR PAM: 4

Results for CN(C)N=Nc1ccc(/C=C2\C=Cc3ccccc32)cc1 ?
TRPML1 ag: 0

Results for COc1ccccc1N(C)C ?
TRPML1 ag: 0

Results for C=CCc1cccc(/C=N/n2cnnc2)c1O ?
TRPML1 ag: 0; TRPML1 inh: -10; TRHR agonist: 0; TRHR PAM: 32*

Results for COc1ccc(C2N=C(Nc3nc4ccccc4o3)NC3=C2C(=O)CC(C)(C)C3)cc1 (stereo not given) ?
TRPML1 ag: 0

Results for CSC1=NC2C(N1)N(C)C(=O)N2C (stereo not given) ?
TRPML1 ag: -1; TRPML1 inh: 1; TRHR agonist: 0; TRHR PAM: 39*

What do the screens show for `Clc1cccc(Cl)c1CNc1ccc(N2CCCC2)cc1`?
TRPML1 ag: 2; TRPML1 inh: 23; TRHR agonist: 1; TRHR PAM: 31*

Results for CCN(CC)CCCOc1cc2nc(N3CCCN(C)CC3)nc(NC3CCN(C)CC3)c2cc1OC ?
TRPML1 ag: 0

How did COc1ccc(-c2cc3ccc(O)c(CN4CCCC(C)C4)c3oc2=O)cc1OC (stereo not given) do in these assays?
TRPML1 ag: 1; TRPML1 inh: 2; TRHR agonist: 32*; TRHR PAM: 4

How did Cc1cc2c(s1)c1cnn(Cc3ccccc3C)c(=O)c1n2C do in these assays?
TRHR agonist: 0; TRHR PAM: 0

Results for S=C(c1ccc(-c2ccccc2)cc1)N1CCOCC1 ?
TRPML1 ag: -1; TRPML1 inh: -11; TRHR agonist: 0; TRHR PAM: 34*

How did N#CC1=C(N)Oc2cc(N)ccc2C1c1cccnc1 (stereo not given) do in these assays?
TRPML1 ag: 1; TRPML1 inh: 26; TRHR agonist: 0; TRHR PAM: -7

What do the screens show for `CC(NCCC1(Cc2ccccc2Cl)CCOC(C)(C)C1)c1cccs1` (stereo not given)?
TRPML1 ag: 2; TRPML1 inh: 6; TRHR agonist: -1; TRHR PAM: 5

Results for O=C(COc1ccccc1C(=O)Nc1ccccc1)Nc1ccc2ccccc2c1 ?
TRPML1 ag: 0

Results for COc1cccc(-n2c(=O)c3ccccc3n3c(=S)[nH]nc23)c1 ?
TRPML1 ag: -1; TRPML1 inh: -51*; TRHR agonist: 0; TRHR PAM: 27

Results for COCCCNc1c2c3c(cccc3[nH]c1=O)C(=O)c1ccccc1-2 ?
TRPML1 ag: 113*; TRPML1 inh: -18; TRHR agonist: 0; TRHR PAM: 17

How did O=S(=O)(c1ccc2ccccc2c1)N1CCN(c2nc(-c3ccccc3)nc3ccccc23)CC1 do in these assays?
TRPML1 ag: -1

How did CCOc1cc(CNCc2cccnc2)ccc1OCC(=O)NC(C)(C)C do in these assays?
TRPML1 ag: 0; TRPML1 inh: -6; TRHR agonist: 0; TRHR PAM: 36*

How did C=C[C@@H]1c2ccccc2N(S(=O)(=O)c2ccc(C)cc2)[C@H](c2ccccc2)C1(C#N)C#N do in these assays?
TRPML1 ag: 63*!; TRPML1 inh: -21; TRHR agonist: 0; TRHR PAM: -7

Results for CC(C)(C)OC(=O)CC(=O)NNC(=O)c1nc2ccccc2[nH]1 ?
TRHR agonist: -1; TRHR PAM: 4

How did O=C1c2ccccc2C(=O)N1Cc1nc2ccccc2c(=O)n1Cc1ccco1 do in these assays?
TRPML1 ag: 0; TRPML1 inh: 27; TRHR agonist: 0; TRHR PAM: 6

What do the screens show for `CCCCCCc1cc2cc(S(=O)(=O)c3ccc(Cl)cc3)c(=O)oc2cc1O`?
TRPML1 ag: 8; TRPML1 inh: 10; TRHR agonist: 12; TRHR PAM: -8

How did O=c1c(O)c(-c2cccs2)oc2ccc(Cl)cc12 do in these assays?
TRPML1 ag: 59*; TRPML1 inh: -8; TRHR agonist: 168*; TRHR PAM: 77*

How did CC(=O)c1c(C)n(-c2ccc(Cl)cc2)c2ccc(O)cc12 do in these assays?
TRPML1 ag: 1; TRPML1 inh: 5; TRHR agonist: 0; TRHR PAM: 39*

How did CCOC(=O)Cc1csc(SCC(=O)NC2CCCCC2)n1 do in these assays?
TRPML1 ag: 0; TRPML1 inh: 8; TRHR agonist: 0; TRHR PAM: 10

What do the screens show for `Cc1nc(-c2ccc(C)c(S(=O)(=O)N3CCC(C(=O)NCc4ccc(Cl)cc4)CC3)c2)no1`?
TRPML1 ag: 0; TRPML1 inh: -9; TRHR agonist: 0; TRHR PAM: 30*

Results for NS(=O)(=O)c1ccc(CCNC(=O)c2cc(=O)[nH]c3ccccc23)cc1 ?
TRPML1 ag: 1; TRPML1 inh: 11; TRHR agonist: -1; TRHR PAM: 6

Results for O=S(=O)(NC1CCCCC1N1CCOCC1)c1ccc(Cl)cc1 (stereo not given) ?
TRPML1 ag: 0; TRPML1 inh: -15; TRHR agonist: 15; TRHR PAM: -2

High-throughput results: PubChem, National Center for Advancing Translational Sciences (NCATS)
